Hit rate of the full screen: of about 1,200 compounds, fewer than 10 were called active. Not all results are given here. Values without a mark were called inactive. The rule behind the calls is not given here.

Data on 74 compounds can be found in PubChem BioAssay AID1305 (SRMLSC, 2008).

The experiment can be described thus: sensitized control strain growth on 5-FOA – S. cerevisiae, OD615, counter-screen for RAM network inhibitor project, dose response (AID 1305).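 Note: plate controls were vehicle for no effect and reference inhibitor for full effect.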 The following applies: S. cerevisiae efflux-deficient reporter strain, 5-FOA growth OD615, 2 days, active compounds read high; at 100 µM unless noted. On the technique in general: Counterscreens check selectivity or assay interference.
For `CCC(C)(C)c1ccc(Oc2ccc(NC(=O)COC(=O)C3=COCCO3)cc2)cc1`, the max inhibition is 1.41%.
Under `Cc1ccccc1CSCCNC(=O)c1ccc(N(C)S(=O)(=O)c2ccccc2)cc1` stands 3.2%.
Then `Fc1ccc(-n2c(Cc3ccccc3)nnc2SCc2nc(-c3ccc(Cl)cc3)no2)cc1`, with 1.1% [setting not given]; and `COCCN(C(=O)C(C)C)c1nnc(-c2ccc(C(C)(C)C)cc2)s1`, with 1.87% [at 50 µM]; and `COc1ccc(/C=C(\NC(=O)c2ccc(OCC(C)C)cc2)C(=O)OCc2ccco2)cc1`, with 3.48%.
Then `O=C(COC(=O)/C(=C/c1cccs1)c1cccs1)NCc1ccccc1Cl`, with 1.81% [at 25 µM]; and `Cc1c(N=Nc2ccc(N(C)C)cc2)c(=O)n(-c2ccccc2)n1C`, with 20%; and `CN(C)S(=O)(=O)c1cccc(NC(=O)COC(=O)C2(c3ccccc3F)CCCC2)c1`, with 1.8% [at 50 µM].
As to `CCOC(=O)c1sc2nc(CSCC(=O)OCc3ccc(C(=O)OC)o3)[nH]c(=O)c2c1C`, the max inhibition is 2.47% [at 50 µM].
As to `CCN=C1S/C(=C\c2cc(Br)ccc2OCC(=O)OCC)C(=O)N1CC`, the max inhibition was 3.82% [at 50 µM].
On to `Cc1cccc(-n2c(SCC(=O)Nc3cccc(S(=O)(=O)NC4=NCCCCC4)c3)nc3ccccc3c2=O)c1C`, for which the max inhibition is 2.12% [setting not given].
Then `c1ccc(-c2csc(N3CCc4ccccc4C3)n2)cc1`, with 4.47%; and `O=C(COC(=O)/C=C/c1nc2ccccc2s1)Nc1ccccc1Oc1ccccc1`, with 1.95% [at 1.563 µM]; and `O=C(OCc1ccc(Br)cc1)c1cccc(-c2nnc(-c3ccccc3)o2)c1`, with 3.97% [at 50 µM].
Under `CC(=O)c1c(Nc2ccccc2)sc(C(=O)c2ccccc2)c1C` stands 4.16% [at 50 µM]; under `CCCSc1nc(NCc2ccco2)c2c3c(sc2n1)COC(C)(CC)C3` (centres undefined), 4.05% [at 50 µM]; under `Cc1ccc(NC2=C(Cl)C(=O)OC2OC(=O)c2ccccc2C)cc1` (centres undefined), 1.91% [at 50 µM].
Consider `Cc1cc(C)cc(NC(=O)CSCc2cnn(-c3ccccc3)c2-n2cccc2)c1`, for which the max inhibition was 6.62%.
Under `COC(=O)CCCCCN1C(=O)NC(c2ccc(-c3ccccc3)cc2)C(C(=O)OCc2ccccc2)=C1C` (centres undefined) stands 4.42% [at 25 µM]; under `O=C(NCc1ccccc1)C1=C[C@@H](c2ccc(C(F)(F)F)cc2)C[C@@H](OCc2ccc(CO)cc2)O1`, 3.48%; under `Cc1ccc(N=Nc2c(C)[nH]n(-c3ccccc3)c2=O)cc1`, 1.87% [at 50 µM].
Under `COC(=O)c1sccc1NC(=O)c1csc2c1CCCC2` stands 4.49% [at 25 µM].
Under `CC(O)C(NS(=O)(=O)c1ccc(Cl)cc1)C(=O)OCc1cc([N+](=O)[O-])cc2c1OCOC2` (centres undefined) stands 1.67%.
Regarding `COc1ccc(Cl)cc1NC(=O)NC(C)C(C)(C)C` (centres undefined), the max inhibition is 1.97% [setting not given].
In the case of `CCOC(=O)CC(=O)CSc1nc(-c2ccccc2)cc(-c2ccc(Cl)cc2)c1C#N`, the max inhibition is 1.73% [setting not given].
Then `C=CCOC(=O)C1=C(C)NC(SCC(=O)OCC)=C(C#N)C1c1ccc(C)cc1` (centres undefined), with 4.12%; and `CCCCn1ccnc1C(=O)c1cccc(S(=O)(=O)N2c3ccccc3CC2C)c1` (centres undefined), with 3.37%; and `CN(c1ccccc1)c1ccc(/C=c2\s/c(=C(/C#N)C(=O)C(C)(C)C)n(Cc3ccco3)c2=O)cc1`, with 4.2% [at 25 µM].
Under `N/C(Cc1ccc([N+](=O)[O-])cc1)=N\OC(=O)COc1ccc2ccccc2c1` stands 1.6%.
Then `COc1ccc(/C(C)=N/Nc2cc(C(F)(F)F)ccc2Cl)c(OC)c1`, with 2.82%; and `Cc1cc2ccccc2n1CCNC(=O)COc1ccc2ccccc2c1`, with 4.22%.
On to `N#C/C(=C\C1=C(N2CCOCC2)C(=C\c2ccccc2)/CC1)C(=O)Nc1ccccc1F`, for which the max inhibition was 1.39% [setting not given].
Under `COc1ccc(O[C@H]2C=C[C@@H](c3ccccc3)O[C@@H]2CO/N=C/C[C@@H]2C=C[C@H](OC(C)=O)[C@@H](COC(C)=O)O2)cc1` stands 1.15% [setting not given]; under `O=C(COC(=O)CCCNC(=O)c1ccc(Cl)cc1)Nc1cc(Cl)ccc1Cl`, 3.65%.
Under `COc1c(Br)cc2c(C)c(C(=O)N3CCOCC3)oc2c1Br` stands 1.57% [setting not given].
Then `CCC1C/C(=C/c2cccs2)C(=O)/C(=C/c2cccs2)C1` (centres undefined), with 6.29%; and `CCc1nc(Nc2ccc3nccnc3c2)c2oc3ccccc3c2n1`, with 13.2%.
For `Oc1c(Cl)cc(Cl)c(Cl)c1Cc1c(O)c(Cl)cc(Cl)c1Cl`, the max inhibition is 0.89% [setting not given].
Under `O=C(CCC(=O)OCc1cccc(C(=O)Oc2ccccc2)c1)Nc1cccc2ccccc12` stands 2.95% [at 12.5 µM].
Take `O=C1/C(=C/c2ccc3c(c2)OCO3)CCC/C1=C\c1ccc2c(c1)OCO2`: the max inhibition was 4.85% [at 50 µM].
Under `CCOC(=O)CSC1=C(C#N)C(c2ccco2)C(C(=O)OCc2ccccc2)=C(C)N1` (centres undefined) stands 1.67%; under `Cc1ccc(S(=O)(=O)c2c(N)n(C)c3nc4ccccc4nc23)cc1`, 4.57%.
Under `CCC(C(=O)OCC(=O)Nc1c(Cl)cc(Cl)cc1Cl)c1ccccc1` (centres undefined) stands 2.14% [setting not given].
Then `C=CCO/N=C(\C)c1c(O)c(C)c(-c2ccccc2)n(-c2ccccc2)c1=O`, with 3.26%; and `COc1ccc2c(c1)CCc1c(C(=O)N3CCc4ccccc4C3)noc1-2`, with 1.6% [setting not given].
`CCOc1ccc(CN(Cc2ccco2)C(c2cccs2)c2nnnn2C(C)(C)C)cc1` (centres undefined): the max inhibition is 4.45%.
Under `Cc1ccc(C(=O)/C=C/c2c(C)nn(-c3ccccc3)c2Cl)cc1` stands 7.53%.
On to `CCCCC(C(=O)OCC(=O)c1ccc(OC)cc1)N1C(=O)c2ccccc2C1=O` (centres undefined), for which the max inhibition is 4.61%.
Regarding `COc1ccc(C2C=C(c3ccc(Br)cc3)Nc3nc(NS(C)(=O)=O)nn32)cc1` (centres undefined), the max inhibition is 3.37%.
Under `CCCNC(=O)OC[C@H]1O[C@H](CCO/N=C/[C@@H](NS(=O)(=O)c2ccc(C)cc2)[C@H](C)/C=C/CC(=O)OC)C=C[C@@H]1Oc1ccc(OC)cc1` stands 1.46% [at 50 µM]; under `Fc1ccc(CSc2nnc(-c3cc4c(s3)-c3ccccc3CC4)o2)cc1`, 4.57%; under `O=C(CSc1nc(-c2ccccc2)cs1)Nc1cccc([N+](=O)[O-])c1`, 3.34%.
Under `COc1ccc(OC)c(C2C3=C(N=c4s/c(=C\c5cccc(O)c5)c(=O)n42)c2ccccc2CC3)c1` (centres undefined) stands 2.51% [setting not given]; under `CCCC(C(=O)n1nc(C)cc1C)C(NS(=O)(=O)c1ccc(C)cc1)c1ccccc1` (centres undefined), 2.29% [at 1.563 µM].
On to `O=C(NCc1ccccc1)[C@H]1C[C@@H]1[C@H](NP(=O)(c1ccccc1)c1ccccc1)c1ccccc1`, for which the max inhibition is 2.82%.
For the compound `COC(=O)c1ccc(C2C(Oc3ccccc3C)C(=O)N2CCc2ccc(OC)c(OC)c2)cc1` (centres undefined), the max inhibition is 3.17%.
Then `CC1CCN(C(=S)c2ccc(-c3ccc(Cl)cc3Cl)o2)CC1`, with 4.91%; and `COc1ccc(/C=C/C(=O)OCC(=O)Nc2cccc(Oc3ccccc3)c2)c(OC)c1`, with 3.76%.
Under `COc1ccc(C)cc1NC(=O)C(Sc1ccccc1)c1ccccc1` (centres undefined) stands 4.82%; under `NS(=O)(=O)c1ccc(NC(=S)NC(=O)c2cccc(Br)c2)cc1`, 2.4% [at 1.563 µM].
Then `COc1ccc(C(=O)NC(=S)Nc2ccc(N3CCCC3)cc2)cc1OC`, with 1.3% [setting not given]; and `C=CCc1ccccc1OCC(=O)N/N=C/c1ccccc1OCC`, with 1.41%.
With `Clc1ccccc1CSc1nnc(-c2ccco2)c(-c2ccco2)n1`, the max inhibition is 7.87%.
`O=C(NCc1ccccc1)C1=C[C@@H](C2CCCCC2)C[C@@H](OCc2ccc(CO)cc2)O1`: the max inhibition is 5.02%.
Then `CCOC(=O)c1c(C)nc2c(c1C)c(=O)oc1ccccc12`, with 1.3% [at 25 µM]; and `Cc1cccc(N2CCN(C(=O)c3cnn4c(C(F)F)cc(-c5ccccc5)nc34)CC2)c1C`, with 2.51%; and `Cc1ccc(CCC(=O)Nc2ncc(Cc3cc(Cl)ccc3Cl)s2)o1`, with 2.81%.
Under `O=C(CSCc1ccc(Br)cc1)Nc1ccc(S(=O)(=O)N2CCCCCC2)cc1` stands 2.51%; under `COC(=O)CCSc1cc([N+](=O)[O-])cc2c1c(C1OCCS1)nn2-c1ccccc1` (centres undefined), 4.89% [at 12.5 µM]; under `COc1ccc(OCCCn2cccc2/C=C2/C(=N)N3OC(C)=CC3=NC2=O)cc1`, 3.93%.
Consider `O=[N+]([O-])c1ccc2oc(-c3cccc(O)c3)nc2c1`, for which the max inhibition is 5.09% [at 25 µM].
For the compound `CC(C)=CCCC1(C)C=Cc2c(ccc3c2[nH]c2cc(O)c(C)cc23)O1` (centres undefined), the max inhibition was 2.74%.
Then `Cc1ccc(C(=O)c2c(NC(=O)c3ccccc3)sc(C)c2C)cc1`, with 2.97% [setting not given].
Under `CSc1ccccc1-c1nnc(-c2ccc(Cl)cc2)o1` stands 2.32% [at 50 µM].
